{"source": "PubChem BioAssay (EPA / NIEHS)", "note": "Where “and” joins values, the source holds several entries; their conditions need not be identical. Equal entries are not always repeated. Calls of active or inactive are those of the source. Rule for the calls: active = hit-call score of the fitted dose curve at least 0.9, where 1 is the maximum; inactive = score below 0.9.", "data": [{"read-out": "urokinase plasminogen activator (uPA), PLAU (gene 5328)", "test": "BSK_KF3CT_uPA: BioMAP Diversity Plus: KF3CT Assay for urokinase plasminogen activator (uPA) Biomarker Activity (AID 2283075)", "conditions": "primary human keratinocytes with fibroblasts; actives raise or lower the signal", "summary_of_the_method": "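Skin co-culture (keratinocytes + foreskin fibroblasts), human primary; 24 h post-dose; uPA by ELISA; gain/loss fit vs DMSO baseline.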", "values": [{"smiles": "CCOC(=O)C(C)Oc1ccc(Oc2cnc3cc(Cl)ccc3n2)cc1", "note": "(stereo not drawn)", "outcome": "inactive"}, {"smiles": "C#C[C@]1(O)CC[C@H]2[C@@H]3CCC4=CC(=O)CC[C@@H]4[C@H]3CC[C@@]21CC", "outcome": "inactive"}, {"smiles": "CC(C)(c1ccc(O)cc1)c1ccc(O)cc1", "outcome": "inactive"}, {"smiles": "COC(=O)c1ccccc1S(=O)(=O)NC(=O)Nc1nc(OC(F)F)cc(OC(F)F)n1", "outcome": "inactive"}, {"smiles": "S=C(S)NCCNC(=S)S.[Mn+2].[S-]C([S-])=NCCN=C([S-])[S-].[Zn+2]", "outcome": "inactive"}, {"smiles": "CCC(O)=C1C(=O)CC(C(=O)O)CC1=O", "note": "(stereo not drawn)", "outcome": "inactive"}, {"smiles": "CCCCCOC(=O)COc1cc(N2C(=O)C3=C(CCCC3)C2=O)c(F)cc1Cl", "outcome": "inactive"}, {"smiles": "CCOC(=O)c1ccc(O)cc1", "outcome": "inactive"}, {"smiles": "CCCCC(CC)COC(=O)c1ccccc1C(=O)O", "note": "(stereo not drawn)", "outcome": "inactive"}, {"smiles": "CCOC(=O)NCCOc1ccc(Oc2ccccc2)cc1", "outcome": "inactive"}, {"smiles": "CCC(C)OC(=O)N1CCCCC1CCO", "note": "(stereo not drawn)", "outcome": "inactive"}, {"smiles": "CCNc1nc(N)nc(Cl)n1", "outcome": "inactive"}, {"smiles": "COC(=O)c1ccccc1C(=O)O", "outcome": "inactive"}, {"smiles": "COC(=O)c1cccc(C)c1S(=O)(=O)NC(=O)Nc1nc(OCC(F)(F)F)nc(N(C)C)n1", "outcome": "inactive"}, {"smiles": "O=C(O)C1(C(=O)Nc2ccc(Cl)cc2Cl)CC1", "outcome": "inactive"}, {"smiles": "Oc1ccc(C(c2ccc(O)cc2)C(Cl)(Cl)Cl)cc1", "AC50": "31.8 µM (active)"}, {"smiles": "N[C@@H](Cc1cc(I)c(Oc2ccc(O)c(I)c2)c(I)c1)C(=O)O", "outcome": "inactive"}, {"smiles": "COc1c(Cl)ccc(Cl)c1C(=O)O", "outcome": "inactive"}, {"smiles": "CC(C)CCCCCCc1ccc(O)cc1", "AC50": "9.65 µM (active)"}, {"smiles": "N#CSCSc1nc2ccccc2s1", "AC50": "6.91 µM (active) and 11.5 µM (active)"}, {"smiles": "CCN(Cc1c(F)cccc1Cl)c1c([N+](=O)[O-])cc(C(F)(F)F)cc1[N+](=O)[O-]", "outcome": "inactive"}, {"smiles": "O=C(O)c1ccccc1", "outcome": "inactive"}, {"smiles": "Cc1nn(C)c(Oc2ccccc2)c1C=NOCc1ccc(C(=O)OC(C)(C)C)cc1", "outcome": "inactive"}, {"smiles": "C[C@]12C[C@H](O)[C@H]3[C@@H](CCC4=CC(=O)CC[C@@]43C)[C@@H]1CC[C@@H]2C(=O)CO", "outcome": "inactive"}, {"smiles": "CC(=O)[C@H]1CC[C@H]2[C@@H]3CCC4=CC(=O)CC[C@]4(C)[C@H]3CC[C@]12C", "outcome": "inactive"}, {"smiles": "CCCCC(CC)CN1C(=O)C2C3C=CC(C3)C2C1=O", "note": "(stereo not drawn)", "outcome": "inactive"}, {"smiles": "O=C(c1ccccc1)C1CCCCC1", "outcome": "inactive"}, {"smiles": "CCCN(CCC)C(=O)SCC", "outcome": "inactive"}, {"smiles": "CCCOC(=O)c1ccc(C(=O)OCCC)nc1", "outcome": "inactive"}, {"smiles": "CCCOC(=O)NCCCN(C)C", "outcome": "inactive"}]}, {"read-out": "CD40, CD40 (gene 958)", "test": "BSK_LPS_CD40: BioMAP Diversity Plus: LPS Assay for CD40 Biomarker Activity (AID 2283076)", "conditions": "primary human HUVEC with PBMC; actives raise or lower the signal", "summary_of_the_method": "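ELISA readout of CD40 in HUVEC/PBMC co-culture (BSK_LPS system), 24 h post-dosing; bidirectional curve fit, DMSO baseline; parallel SRB total-protein staining for cytotoxicity.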", "values": [{"smiles": "CCOC(=O)C(C)Oc1ccc(Oc2cnc3cc(Cl)ccc3n2)cc1", "note": "(stereo not drawn)", "outcome": "inactive"}, {"smiles": "C#C[C@]1(O)CC[C@H]2[C@@H]3CCC4=CC(=O)CC[C@@H]4[C@H]3CC[C@@]21CC", "outcome": "inactive"}, {"smiles": "CC(C)(c1ccc(O)cc1)c1ccc(O)cc1", "outcome": "inactive"}, {"smiles": "COC(=O)c1ccccc1S(=O)(=O)NC(=O)Nc1nc(OC(F)F)cc(OC(F)F)n1", "outcome": "inactive"}, {"smiles": "S=C(S)NCCNC(=S)S.[Mn+2].[S-]C([S-])=NCCN=C([S-])[S-].[Zn+2]", "outcome": "inactive"}, {"smiles": "CCC(O)=C1C(=O)CC(C(=O)O)CC1=O", "note": "(stereo not drawn)", "outcome": "inactive"}, {"smiles": "CCCCCOC(=O)COc1cc(N2C(=O)C3=C(CCCC3)C2=O)c(F)cc1Cl", "AC50": "16 µM (active)"}, {"smiles": "CCOC(=O)c1ccc(O)cc1", "outcome": "inactive"}, {"smiles": "CCCCC(CC)COC(=O)c1ccccc1C(=O)O", "note": "(stereo not drawn)", "outcome": "inactive"}, {"smiles": "CCOC(=O)NCCOc1ccc(Oc2ccccc2)cc1", "AC50": "8.9 µM (active)"}, {"smiles": "CCC(C)OC(=O)N1CCCCC1CCO", "note": "(stereo not drawn)", "outcome": "inactive"}, {"smiles": "CCNc1nc(N)nc(Cl)n1", "outcome": "inactive"}, {"smiles": "COC(=O)c1ccccc1C(=O)O", "outcome": "inactive"}, {"smiles": "COC(=O)c1cccc(C)c1S(=O)(=O)NC(=O)Nc1nc(OCC(F)(F)F)nc(N(C)C)n1", "outcome": "inactive"}, {"smiles": "O=C(O)C1(C(=O)Nc2ccc(Cl)cc2Cl)CC1", "outcome": "inactive"}, {"smiles": "Oc1ccc(C(c2ccc(O)cc2)C(Cl)(Cl)Cl)cc1", "AC50": "24.9 µM (active)"}, {"smiles": "N[C@@H](Cc1cc(I)c(Oc2ccc(O)c(I)c2)c(I)c1)C(=O)O", "outcome": "inactive"}, {"smiles": "COc1c(Cl)ccc(Cl)c1C(=O)O", "outcome": "inactive"}, {"smiles": "CC(C)CCCCCCc1ccc(O)cc1", "AC50": "9.28 µM (active)"}, {"smiles": "N#CSCSc1nc2ccccc2s1", "AC50": "1.9 µM (active) and 5.14 µM (active)"}, {"smiles": "CCN(Cc1c(F)cccc1Cl)c1c([N+](=O)[O-])cc(C(F)(F)F)cc1[N+](=O)[O-]", "AC50": "9.02 µM (active)"}, {"smiles": "O=C(O)c1ccccc1", "outcome": "inactive"}, {"smiles": "C[C@]12C[C@H](O)[C@H]3[C@@H](CCC4=CC(=O)CC[C@@]43C)[C@@H]1CC[C@@H]2C(=O)CO", "outcome": "inactive"}, {"smiles": "CC(=O)[C@H]1CC[C@H]2[C@@H]3CCC4=CC(=O)CC[C@]4(C)[C@H]3CC[C@]12C", "AC50": "20 µM (active)"}, {"smiles": "CCCCC(CC)CN1C(=O)C2C3C=CC(C3)C2C1=O", "note": "(stereo not drawn)", "AC50": "11.6 µM (active)"}, {"smiles": "O=C(c1ccccc1)C1CCCCC1", "outcome": "inactive"}, {"smiles": "CCCN(CCC)C(=O)SCC", "outcome": "inactive"}, {"smiles": "CCCOC(=O)c1ccc(C(=O)OCCC)nc1", "outcome": "inactive"}, {"smiles": "CCCOC(=O)NCCCN(C)C", "outcome": "inactive"}]}, {"read-out": "E-selectin (Homo sapiens) (UniProt P16581)", "test": "BSK_LPS_Eselectin: BioMAP Diversity Plus: LPS Assay for Eselectin Biomarker Activity (AID 2283077)", "conditions": "primary human HUVEC with PBMC; actives raise or lower the signal", "summary_of_the_method": "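ELISA readout of E-selectin, 24 h post-dose, HUVEC + PBMC co-culture (LPS system). Gain or loss of signal vs DMSO baseline, bidirectional fit.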", "values": [{"smiles": "CCOC(=O)C(C)Oc1ccc(Oc2cnc3cc(Cl)ccc3n2)cc1", "note": "(stereo not drawn)", "outcome": "inactive"}, {"smiles": "C#C[C@]1(O)CC[C@H]2[C@@H]3CCC4=CC(=O)CC[C@@H]4[C@H]3CC[C@@]21CC", "outcome": "inactive"}, {"smiles": "CC(C)(c1ccc(O)cc1)c1ccc(O)cc1", "outcome": "inactive"}, {"smiles": "COC(=O)c1ccccc1S(=O)(=O)NC(=O)Nc1nc(OC(F)F)cc(OC(F)F)n1", "outcome": "inactive"}, {"smiles": "S=C(S)NCCNC(=S)S.[Mn+2].[S-]C([S-])=NCCN=C([S-])[S-].[Zn+2]", "outcome": "inactive"}, {"smiles": "CCC(O)=C1C(=O)CC(C(=O)O)CC1=O", "note": "(stereo not drawn)", "outcome": "inactive"}, {"smiles": "CCCCCOC(=O)COc1cc(N2C(=O)C3=C(CCCC3)C2=O)c(F)cc1Cl", "outcome": "inactive"}, {"smiles": "CCOC(=O)c1ccc(O)cc1", "outcome": "inactive"}, {"smiles": "CCCCC(CC)COC(=O)c1ccccc1C(=O)O", "note": "(stereo not drawn)", "outcome": "inactive"}, {"smiles": "CCOC(=O)NCCOc1ccc(Oc2ccccc2)cc1", "outcome": "inactive"}, {"smiles": "CCC(C)OC(=O)N1CCCCC1CCO", "note": "(stereo not drawn)", "outcome": "inactive"}, {"smiles": "CCNc1nc(N)nc(Cl)n1", "outcome": "inactive"}, {"smiles": "COC(=O)c1ccccc1C(=O)O", "outcome": "inactive"}, {"smiles": "COC(=O)c1cccc(C)c1S(=O)(=O)NC(=O)Nc1nc(OCC(F)(F)F)nc(N(C)C)n1", "outcome": "inactive"}, {"smiles": "O=C(O)C1(C(=O)Nc2ccc(Cl)cc2Cl)CC1", "outcome": "inactive"}, {"smiles": "N[C@@H](Cc1cc(I)c(Oc2ccc(O)c(I)c2)c(I)c1)C(=O)O", "AC50": "13.6 µM (active)"}, {"smiles": "COc1c(Cl)ccc(Cl)c1C(=O)O", "outcome": "inactive"}, {"smiles": "CC(C)CCCCCCc1ccc(O)cc1", "AC50": "12.1 µM (active)"}, {"smiles": "N#CSCSc1nc2ccccc2s1", "AC50": "3.96 µM (active) and 8.13 µM (active)"}, {"smiles": "CCN(Cc1c(F)cccc1Cl)c1c([N+](=O)[O-])cc(C(F)(F)F)cc1[N+](=O)[O-]", "outcome": "inactive"}, {"smiles": "O=C(O)c1ccccc1", "outcome": "inactive"}, {"smiles": "Cc1nn(C)c(Oc2ccccc2)c1C=NOCc1ccc(C(=O)OC(C)(C)C)cc1", "outcome": "inactive"}, {"smiles": "C[C@]12C[C@H](O)[C@H]3[C@@H](CCC4=CC(=O)CC[C@@]43C)[C@@H]1CC[C@@H]2C(=O)CO", "outcome": "inactive"}, {"smiles": "CC(=O)[C@H]1CC[C@H]2[C@@H]3CCC4=CC(=O)CC[C@]4(C)[C@H]3CC[C@]12C", "AC50": "25.3 µM (active)"}, {"smiles": "CCCCC(CC)CN1C(=O)C2C3C=CC(C3)C2C1=O", "note": "(stereo not drawn)", "outcome": "inactive"}, {"smiles": "O=C(c1ccccc1)C1CCCCC1", "outcome": "inactive"}, {"smiles": "CCCN(CCC)C(=O)SCC", "outcome": "inactive"}, {"smiles": "CCCOC(=O)c1ccc(C(=O)OCCC)nc1", "outcome": "inactive"}, {"smiles": "CCCOC(=O)NCCCN(C)C", "outcome": "inactive"}]}]}
